Assay [1] can be described thus: inhibitors of TNFa-induced NFkB p65 translocation, primary screen, imaging, HUVEC, MLSMR starter and 10KST1 sets (AID 438;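 active = inhibition above 20% together with a positive visual image hit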;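 also: compound added about 3h40 before a 20 min TNFalpha stimulation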;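 as to inhibition: signal is the nuclear over cytoplasmic p65 intensity ratio per well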). The note with it: HUVEC TNFa-induced p65 nuclear translocation; cell count: measured here: nuclei count (cytotoxicity indicator), at 2.08 µM unless noted; inhibition: at 2 µM, stronger effect = higher value unless noted.
Assay [2] can be described thus: inhibitors of mutant huntingtin aggregation, primary screen, imaging, exon1htt(103Q)mCFP cells, high-content imaging (AID 483;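 active = visual image review flags a hit and inhibition of aggregation exceeds 20%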;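 also: compound exposure lasted 3 days before fixation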;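 as to nuclei count: percent of the per-plate median nuclei count of sample wells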). As to conditions: exon1htt(103Q)mCFP cell line, aggregate imaging, at 2 µM; inhibition of aggregation: stronger effect = higher value; nuclei count: measured here: cell count, toxicity.
A short description of assay [3]: inhibitors of E-selectin induction by TNFa, primary screen, imaging, HUVEC, immunofluorescence, MLSMR starter and 10KST1 sets (AID 487;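 active = visually confirmed hit in the image check and inhibition above 20%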;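 as to inhibition: signal is fraction of cell area covered by stained E-selectin grains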;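 as to nuclei count: 100% = median nuclei count of all wells on the same plate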). The note with it: HUVEC TNFalpha-induced E-selectin immunofluorescence imaging, at 2 µM; inhibition: stronger effect = higher value; nuclei count: measured here: cell number, toxicity.
Assay [4] in a line: DUSP6 inhibitors restoring Erk phosphorylation by chemical complementation, primary imaging in DUSP6-transfected HeLa (AID 609;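 active = compounds giving at least 50% inhibition in the cell-based MKP-3 phosphatase rescue imaging test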;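 as to inhibition: phospho-Erk level distribution per well compared with pooled transfected vehicle control wells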). The note with it: HeLa MKP-3 transfected, phospho-Erk imaging KS statistic, at 10 µM.
The target of assay [5] is Dual specificity protein phosphatase 6 (Homo sapiens) (UniProt Q16828). Described as above. The note with it: HeLa MKP-3 transfected, phospho-Erk imaging KS statistic, at 10 µM, stronger effect = higher value.
Chain of Dual specificity protein phosphatase 6 (Homo sapiens) (Q16828 whole entry, looked up): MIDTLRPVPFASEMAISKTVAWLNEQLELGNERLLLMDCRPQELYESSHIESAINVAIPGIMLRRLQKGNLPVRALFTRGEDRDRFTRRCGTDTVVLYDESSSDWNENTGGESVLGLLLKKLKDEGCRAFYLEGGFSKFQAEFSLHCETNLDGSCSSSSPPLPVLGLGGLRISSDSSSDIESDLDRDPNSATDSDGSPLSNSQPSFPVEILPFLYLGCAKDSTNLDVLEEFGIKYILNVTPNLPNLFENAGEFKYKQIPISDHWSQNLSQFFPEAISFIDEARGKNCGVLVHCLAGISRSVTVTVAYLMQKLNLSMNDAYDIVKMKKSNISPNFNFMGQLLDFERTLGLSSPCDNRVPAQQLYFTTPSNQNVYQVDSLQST
Assay [6] addresses Voltage-gated potassium channel subunit beta-2 (Rattus norvegicus) (UniProt P62483). In words: KvBeta enzyme negative modulators, primary screen, biochemical, NADPH fluorescence (AID 622;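 active = fluorescence slope higher than the sample average by over 3 SD, cut at about -0.22 in these data, passing the limit was not always enough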;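 also: slope of raw intensity against log time taken from 70 to 1610 s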). As to conditions: recombinant KvBeta, 4-cyanobenzaldehyde reduction, at 10 µM, stronger effect = higher value.
The target is the same in assay [7]. In words: KvBeta positive modulators, primary screen, biochemical, NADPH fluorescence (AID 623;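 active = NADPH fluorescence slope more negative than the mean of all samples by about 3 SD, 99.7% confidence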;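 also: fluorescence intensity change per second fitted from 20 to 320 s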). As to conditions: Recombinant KvBeta, NADPH fluorescence decrease slope, 10 min; at 10 µM; stronger effect = lower value.
In assay [8] the target is Muscarinic acetylcholine receptor M4 (Homo sapiens) (UniProt P08173). In words: compounds altering M4/GIRK thallium flux, either direction, primary screen, M4 allosteric agonist project, cell-based, HEK293 M4/GIRK, BTC-AM (AID 625;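 active = fluorescence slope after compound addition differing from the mean of all tested samples at 99.7% confidence, mostly higher but some lower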;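 also: thallium influx through GIRK channels coupled to M4 in HEK293 cells with BTC-AM dye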). The note with it: at 10 µM, actives lie on both sides.
Chain of Muscarinic acetylcholine receptor M4 (Homo sapiens) (P08173 whole entry, looked up): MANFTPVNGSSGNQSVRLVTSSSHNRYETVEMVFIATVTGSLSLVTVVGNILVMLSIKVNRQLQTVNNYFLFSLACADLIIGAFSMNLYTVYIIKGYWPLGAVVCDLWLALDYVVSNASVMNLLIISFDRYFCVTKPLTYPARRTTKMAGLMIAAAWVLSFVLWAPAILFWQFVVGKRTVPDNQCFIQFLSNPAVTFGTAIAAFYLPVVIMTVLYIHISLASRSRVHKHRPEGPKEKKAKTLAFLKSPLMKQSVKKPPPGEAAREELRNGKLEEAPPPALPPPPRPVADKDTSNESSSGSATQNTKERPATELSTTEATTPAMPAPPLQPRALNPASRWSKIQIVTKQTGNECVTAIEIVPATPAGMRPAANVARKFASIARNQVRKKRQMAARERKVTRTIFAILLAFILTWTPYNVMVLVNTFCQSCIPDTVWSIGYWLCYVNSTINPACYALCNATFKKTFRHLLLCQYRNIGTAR
A short description of assay [9]: inhibitors of larval lipid processing in zebrafish, primary screen, whole organism, PED6 fluorescence, gall bladder and intestine (AID 686;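 active = a full or partial loss of lipid-probe fluorescence in the fish gall bladder, intestine or both, judged by eye; inactive = no fluorescence loss, or compound toxic to the fish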;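 also: larvae 5 to 7 days old with five fish per well; signal comes from phospholipase A2 cleavage of quenched PED6 carried via bile; overnight exposure to compound and PED6 before scoring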). The note with it: Zebrafish larvae PED6 lipid processing, fluorescence scoring.
Assay [10] is described as follows: inhibitors of Chlamydomonas gravitaxis, primary screen, whole organism, Chlamydomonas reinhardtii, WT vs cilia-less mutant, absorbance, 96-well (AID 463189).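 Also: 0% = wild type cc124 cells in DMSO and 100% = ciliumless bld1 mutant cells.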 As to conditions: OD600 absorbance, 2 days, at 10 µM, stronger effect = higher value.
Assay [11] can be described thus: inhibitors of Sendai virus-induced IRF3 signaling, primary screen, TLR/RLR signaling modifier project, cell-based, Sendai virus stimulus, luciferase, 10K MLSCN set (AID 602276;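 active = inhibition at or above 50% at 10 µM; inactive = inhibition below 50%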;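 also: firefly luciferase from ISG56 promoter only with Renilla not read in this screen; 0% = Sendai virus plus DMSO and 100% = medium plus DMSO without virus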). The note with it: HEK293 RL24 IRF3 luciferase reporter, at 10 µM, stronger effect = higher value. (Reporter assays use an easily measured gene product as a stand-in for the process of interest.)
A short description of assay [12]: inhibitors of poly I:C-induced TLR3 signaling, primary screen, cell-based, poly I:C stimulus, luciferase, 10K MLSCN set (AID 602277;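 active = inhibition of the reporter signal at or above 50%; inactive = inhibition below 50%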). As to conditions: HEK293-TLR3 RL24 IRF3 luciferase reporter, at 10 µM, stronger effect = higher value.
Assay [13] has as its target Alpha-2C adrenergic receptor (Homo sapiens) (UniProt P18825). Description: modulators of alpha2C/GIRK thallium flux, primary screen, cell-based, HEK293 alpha2C/GIRK1/2 (AID 624;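 active = fluorescence slope after compound addition differing from the mean of all screened samples at 99.7% confidence, in either direction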;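 also: slope of fluorescence ratio to pre-addition baseline per second over 15 to 24 s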). As to conditions: thallium flux BTC fluorescence, at 10 µM, actives lie on both sides.
The mark [14] stands for this setting: measured here: cell density z-score.
The mark [15] stands for this setting: measured here: nuclear c-Myc green intensity z-score.
Where [16] appears, read: measured here: nuclear pErk red intensity z-score, stronger effect = higher value.

Molecules are shown by their SMILES. Values joined by “and” are separate entries in the source; they are usually repeats but may differ in a detail not shown here. Identical values can stand only once. Active and inactive are the calls of the source.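 The calls were made as follows, unless noted: active = inhibition at or above 50% relative to wild type and mutant plate controls; inactive = inhibition below 50%.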

Chain of Alpha-2C adrenergic receptor (Homo sapiens) (P18825 whole entry, looked up): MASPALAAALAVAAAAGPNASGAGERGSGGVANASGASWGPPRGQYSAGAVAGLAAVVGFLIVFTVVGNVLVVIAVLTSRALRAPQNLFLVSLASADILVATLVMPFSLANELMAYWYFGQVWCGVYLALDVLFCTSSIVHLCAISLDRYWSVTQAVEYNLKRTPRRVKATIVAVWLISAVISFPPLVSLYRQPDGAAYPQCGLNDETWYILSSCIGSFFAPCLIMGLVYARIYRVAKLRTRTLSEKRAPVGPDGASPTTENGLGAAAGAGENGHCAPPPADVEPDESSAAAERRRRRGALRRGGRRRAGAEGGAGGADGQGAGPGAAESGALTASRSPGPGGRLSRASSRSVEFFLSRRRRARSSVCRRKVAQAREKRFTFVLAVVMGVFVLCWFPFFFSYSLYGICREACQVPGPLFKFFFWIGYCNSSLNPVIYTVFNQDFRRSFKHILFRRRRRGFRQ
Chain of Voltage-gated potassium channel subunit beta-2 (Rattus norvegicus) (P62483 whole entry, looked up): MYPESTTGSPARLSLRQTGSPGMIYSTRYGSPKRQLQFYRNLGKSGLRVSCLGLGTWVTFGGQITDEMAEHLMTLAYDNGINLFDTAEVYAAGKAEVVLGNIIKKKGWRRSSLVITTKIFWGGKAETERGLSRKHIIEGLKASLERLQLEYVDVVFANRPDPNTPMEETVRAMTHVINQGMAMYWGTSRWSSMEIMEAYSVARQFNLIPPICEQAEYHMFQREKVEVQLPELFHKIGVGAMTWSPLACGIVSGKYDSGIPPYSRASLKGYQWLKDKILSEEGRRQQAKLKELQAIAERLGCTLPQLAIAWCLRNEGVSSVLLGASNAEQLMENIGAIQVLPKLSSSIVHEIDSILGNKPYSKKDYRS

In general, inhibition refers to the relative decrease from the control value, in per cent. `Cc1ccc(C)c(C2(O)CC(C)N(C)CC2C)c1` (stereo unspecified) gave a cell count in assay [1] of 530. For the same compound, the inhibition was 1.6% (inactive) in assay [1]; -53.3% (inactive) in assay [3]; 5.35% (inactive) in [5]; -6.61% (inactive) in assay [10]; -14.7% (inactive) in [11]; 94.6% (active) in [12]. In addition, the inhibition of aggregation in assay [2] was -5.5% (inactive). Besides, the nuclei count in assay [2] was 99.7%; in [3], 111%. Also, the z-score is -0.226 in assay [4] (setting [14]), 0.594 in assay [4] (setting [15]) and -0.947 in assay [4] (setting [16]). The results for the fluorescence slope in [6] and in assay [8] were -0.458 (inactive) and 0.00518 (inactive), respectively. Besides, in assay [7], the NADPH fluorescence slope was -4.2e-05 (inactive). In addition, the result in [9] was inactive.
In [1], `NCC(CC(=O)O)c1ccc(Cl)cc1` (stereo unspecified) gave a cell count of 601. The inhibition in assay [1] is -13.8% (inactive); in assay [3], -102% (inactive); in assay [5], 9.37% (inactive); in [10], -1.51% (inactive) and 3.49% (inactive); in assay [11], 13.4% (inactive); in assay [12] it was 26.4% (inactive). Moreover, in [2], the inhibition of aggregation is -0.4% (inactive). For the same compound, the nuclei count in assay [2] turned out to be 95.6%; in assay [3] it was 112%. Also, the z-score was -0.759 in assay [4] (setting [14]), 1.88 in [4] (setting [15]) and 0.491 in [4] (setting [16]). The fluorescence slope in [6] is -0.448 (inactive). Moreover, in [7], the NADPH fluorescence slope is -4.9e-05 (inactive). The slope in [13] is 0.00441 (inactive). The call in assay [9] was inactive.
Consider `CC(=O)[C@H]1CC[C@H]2[C@@H]3CC[C@H]4C[C@H](O)CC[C@]4(C)[C@H]3C(=O)C[C@]12C`, for which the cell count in assay [1] was 549. The inhibition in assay [1] was -11.5% (inactive); in assay [3], -98.9% (inactive); in assay [5] it was -6.41% (inactive); in assay [10] it was 5.76% (inactive) and -1.15% (inactive); in assay [11], 10.2% (inactive); in [12], 20.7% (inactive). Besides, in assay [2], the inhibition of aggregation was 17.3% (inactive). The nuclei count was determined as 94.7% in assay [2] and 100% in [3]. Also, the z-score in [4] (setting [14]) is -1.19; in assay [4] (setting [15]), -0.45; in assay [4] (setting [16]) it was 1.1. For the same compound, the fluorescence slope in [6] was -0.534 (inactive). Also, the NADPH fluorescence slope in assay [7] is -4.5e-05 (inactive). For the same compound, the slope in assay [13] is 0.00562 (inactive). Further, in assay [9], the compound was classed as inactive.
In turn, `C#C[C@]1(O)CC[C@H]2[C@@H]3CCC4=CC(=O)CC[C@]4(C)[C@H]3CC[C@@]21C` came in with a cell count in assay [1] of 605. Also, the inhibition is 4.5% (inactive) in assay [1]; -96.4% (inactive) in assay [3]; 19% (inactive) in [5]; -7.99% (inactive) in [10]; 9.99% (inactive) in [11]; 37.9% (inactive) in assay [12]. Besides, in assay [2], the inhibition of aggregation was -1.7% (inactive). Also, the nuclei count in [2] worked out at 104%; in assay [3], 120%. Besides, the results for the z-score in [4] (setting [14]), in assay [4] (setting [15]) and in assay [4] (setting [16]) were 0.928, -0.272 and -0.147, respectively. Besides, the fluorescence slope in [6] was -0.469 (inactive). Also, in [7], the NADPH fluorescence slope was -5.4e-05 (inactive). Besides, in assay [13], the slope is 0.00473 (inactive). Further, in assay [9], the compound was classed as inactive.
Turning to `O=c1[nH]c(=O)n(CCc2ccccc2)c(O)c1C=NCCN1CCNCC1`, the cell count in [1] amounted to 554. Further, the inhibition was -4% (inactive) in assay [1]; -30.7% (inactive) in [3]; -3.5% (inactive) in assay [5]; -4.22% (inactive) in assay [10]; 18.3% (inactive) in assay [11]; 21.6% (inactive) in assay [12]. In assay [2], the inhibition of aggregation is -1.9% (inactive). Also, the nuclei count in assay [2] came out at 109%; in assay [3], 123%. The results for the z-score in assay [4] (setting [14]), in assay [4] (setting [15]) and in assay [4] (setting [16]) were -0.452, -0.273 and -0.327, respectively. Besides, the fluorescence slope in assay [6] was -0.348 (inactive). In assay [7], the NADPH fluorescence slope was 2e-05 (inactive). Moreover, the slope in assay [13] is 0.0061 (inactive). In [9], the call was inactive.
In the case of `CC(C)N(CCC(C(N)=O)(c1ccccc1)c1ccccn1)C(C)C` (stereo unspecified), in assay [1], the cell count came out at 539. The inhibition in [1] was -8.5% (inactive); in assay [3], -22.4% (inactive); in assay [5] it was 9.37% (inactive); in [10], 1.35% (inactive) and 4.32% (inactive) and 26.6% (inactive); in [11] it was 6.44% (inactive); in assay [12], 34% (inactive). Also, in assay [2], the inhibition of aggregation is -2.7% (inactive). Besides, the nuclei count came to 104% in assay [2] and 106% in assay [3]. Further, the results for the z-score in assay [4] (setting [14]), in assay [4] (setting [15]) and in assay [4] (setting [16]) were -0.772, 0.954 and 0.768, respectively. In addition, in assay [6], the fluorescence slope is -0.515 (inactive). Moreover, the NADPH fluorescence slope in [7] was -7.6e-05 (inactive). For the same compound, the slope in assay [13] is 0.00456 (inactive). Besides, the compound was classed as inactive in [9].
Compound `CC(NC(C)(C)C)C(=O)c1cccc(Cl)c1` (stereo unspecified) returned a cell count in assay [1] of 651. For the same compound, the inhibition was -1.3% (inactive) in assay [1]; -75.7% (inactive) in [3]; 12.4% (inactive) in [5]; -4.32% (inactive) and 13.4% (inactive) in [10]; 11.7% (inactive) in assay [11]; 29.6% (inactive) in [12]. Also, the inhibition of aggregation in assay [2] was 4% (inactive). For the same compound, the nuclei count in assay [2] stood at 102%; in assay [3], 132%. The figures for the z-score in [4] (setting [14]), in assay [4] (setting [15]) and in assay [4] (setting [16]) were -0.59, 0.546 and -0.888, respectively. Also, the fluorescence slope in assay [6] was -0.447 (inactive). The NADPH fluorescence slope in assay [7] was -3.7e-05 (inactive). Also, the slope in assay [13] was 0.00462 (inactive). Moreover, the compound was called inactive in assay [9].
In turn, `COc1ccc(C(=O)N2CCCC2=O)cc1` displayed a cell count in assay [1] of 667. For the same compound, the inhibition was 2.2% (inactive) in assay [1]; -40.5% (inactive) in assay [3]; 19% (inactive) in assay [5]; 6.16% (inactive) and 14.6% (inactive) in assay [10]; 13.2% (inactive) in [11]; 20.9% (inactive) in assay [12]. For the same compound, the inhibition of aggregation in assay [2] was 11.2% (inactive). For the same compound, the nuclei count in assay [2] amounted to 104%; in assay [3], 108%. The z-score in [4] (setting [14]) was 0.0379; in assay [4] (setting [15]), -0.632; in assay [4] (setting [16]), 1.58. Moreover, the fluorescence slope in [6] was -0.52 (inactive). For the same compound, the NADPH fluorescence slope in assay [7] was -4.5e-05 (inactive). Also, the slope in assay [13] is 0.00436 (inactive). In addition, in assay [9], the outcome was inactive.
`O=C1NCCN2CCCC12` (stereo unspecified) yielded a cell count in [1] of 549. The inhibition was -10.8% (inactive) in assay [1], -50.9% (inactive) in assay [3], -0.608% (inactive) in [5] and 13.6% (inactive) in assay [10]. This compound also displayed a nuclei count in assay [3] of 158%. The z-score in assay [4] (setting [14]) was -1.06; in [4] (setting [15]) it was -1.18; in assay [4] (setting [16]), 1.73. Also, in assay [6], the fluorescence slope is -0.497 (inactive). Moreover, the NADPH fluorescence slope in assay [7] is -0.000122 (inactive). Also, the slope in [13] is 0.00514 (inactive). In addition, the result in assay [9] was inactive.
`C=CCn1c(O)c(C=NCCN(C)C)c(=O)[nH]c1=O` displayed a cell count in assay [1] of 342. Also, the inhibition is -5% (inactive) in assay [1]; 9.5% (inactive) in assay [3]; 19.3% (inactive) in assay [5]; -19.1% (inactive) in [10]; -1.86% (inactive) in assay [11]; -11.3% (inactive) in assay [12]. For the same compound, in [2], the inhibition of aggregation was -0.9% (inactive). In addition, the values for the nuclei count in [2] and in assay [3] were 97.7% and 97.2%, respectively. In addition, the values for the z-score in assay [4] (setting [14]), in assay [4] (setting [15]) and in assay [4] (setting [16]) were 0.486, -0.511 and -0.0175, respectively. Further, the fluorescence slope in assay [6] is -0.462 (inactive). Further, in assay [7], the NADPH fluorescence slope was -0.000118 (inactive). Further, in [13], the slope is 0.00873 (inactive). For the same compound, the result in assay [9] was inactive.
